This passage reports Potency, outcome and activity change, positive = activation results from PubChem BioAssay (Tox21).

A number with no mark means an inactive call. Records with an inconclusive call do not appear. Active and inactive are the calls of the source. Unless noted, calls follow the shape of the dose curve; as a rule, active = well fitted curve in the direction sought with a large enough effect in the repeat runs; inconclusive = weak or mixed curves; inactive = no such curve, though single readings can be large; an effect the other way counts as inactive or inconclusive.

The nature of experiment [1]: qHTS assay to identify small molecule antagonists of the estrogen related receptor (ERR) signaling pathway from Tox21 library - cell viability counter screen (AID 1224834). Also: nearly all actives have a fitted effect of over 30% in size. Summed up:
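In this quantitative HTS format, ERR cells receive compounds in DMSO and are incubated for 17.5 h at 37 C. Live-cell protease activity is then detected with CellTiter-Fluor.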
In general terms: In qHTS, concentration-response curves come from the screen itself.

The target of experiment [2] is Luciferin 4-monooxygenase (Photinus pyralis) (UniProt P08659). As to the kind of experiment: qHTS assay to identify small molecule inhibitors of firefly luciferase (AID 1224835). Also: nearly all actives have a fitted effect of over 25% in size. Put shortly: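 Quantitative HTS format; KM concentrations of both substrates. Purified P. pyralis FLuc activity quantified from luminescence images.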
Chain of Luciferin 4-monooxygenase (Photinus pyralis) (P08659 whole entry, looked up): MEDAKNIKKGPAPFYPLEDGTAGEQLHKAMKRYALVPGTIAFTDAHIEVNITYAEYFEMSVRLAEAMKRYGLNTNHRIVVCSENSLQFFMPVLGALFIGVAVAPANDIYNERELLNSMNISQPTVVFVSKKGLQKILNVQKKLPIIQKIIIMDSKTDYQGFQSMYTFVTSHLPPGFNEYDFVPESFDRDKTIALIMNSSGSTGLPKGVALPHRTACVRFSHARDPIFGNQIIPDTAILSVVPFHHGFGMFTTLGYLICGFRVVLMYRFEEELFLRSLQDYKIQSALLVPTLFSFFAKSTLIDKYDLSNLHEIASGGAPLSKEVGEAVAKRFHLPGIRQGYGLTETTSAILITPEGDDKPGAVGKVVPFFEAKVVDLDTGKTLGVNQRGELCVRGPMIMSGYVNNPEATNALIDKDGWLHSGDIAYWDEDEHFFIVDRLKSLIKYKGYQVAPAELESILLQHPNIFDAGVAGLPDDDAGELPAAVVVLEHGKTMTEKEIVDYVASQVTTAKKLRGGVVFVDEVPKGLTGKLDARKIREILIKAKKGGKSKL
Experiment [3] can be described thus: qHTS assay to identify small molecule agonists of the constitutive androstane receptor (CAR) signaling pathway - cell viability counter screen (AID 1224836). Also: nearly all actives have a fitted effect of over 45% in size. Summed up: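 HepG2 cells stably carrying hCAR and a CYP2B6-2.2kb reporter were plated 4 h, then given compounds at 15 concentrations plus PK11195 (final 0.75 uM). After 23 h at 37 C, viability was read by CellTiter-Fluor fluorescence.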

Experiment [4] can be described thus: qHTS assay to identify small molecule antagonists of the constitutive androstane receptor (CAR) signaling pathway - cell viability counter screen (AID 1224837). Also: nearly all actives have a fitted effect of over 45% in size. Put shortly:
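In quantitative HTS format, compounds at 15 concentrations were applied to HepG2 cells double-transfected with hCAR and CYP2B6-2.2kb under 50 nM CITCO stimulation; live-cell protease activity was read after 23 hr via CellTiter-Fluor.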

Experiment [5] has as its target Nuclear receptor subfamily 1 group I member 3 (Homo sapiens) (UniProt Q14994). The experiment can be described thus: qHTS assay to identify small molecule antagonists of the constitutive androstane receptor (CAR) signaling pathway (AID 1224838). Also: nearly all actives have a fitted effect of over 40% in size. Also: potency is read from the fitted curve at half-maximal effect. Put shortly: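 CITCO-stimulated (50 nM final) HepG2 cells stably transfected with hCAR and CYP2B6-2.2kb luciferase were exposed to compounds at 15 concentrations for 24 h at 37 C/5% CO2. A luciferase reagent was added and luminescence recorded after 30 min.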

Experiment [6] shares this target. As to the kind of experiment: qHTS assay to identify small molecule agonists of the constitutive androstane receptor (CAR) signaling pathway (AID 1224839). Also: nearly all actives have a fitted effect of over 15% in size. Put shortly: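 HepG2 cells stably expressing hCAR and a CYP2B6-2.2kb luciferase reporter were treated with compounds at 15 concentrations plus 0.75 uM PK11195 (final) for 24 h at 37 C; luminescence was read after ONE-Glo addition.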

Experiment [7] in a line: qHTS assay to identify small molecule antagonists of the estrogen related receptor signaling pathway with the pleiotropic PPARgamma coactivator (PGC) from Tox21 10K library - cell viability counter screen (AID 1224840; active = well fitted cell-killing curve with a large enough effect in the repeat runs, not every such curve was filed as active; also: nearly all actives have a fitted effect of over 40% in size). Summed up: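 Viability counter screen, PGC/ERR cells: 17.5 h compound exposure at 37 C, CellTiter-Fluor fluorescence endpoint.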
The nature of experiment [8]: qHTS assay to identify small molecule antagonists of the estrogen related receptor signaling pathway with the pleiotropic PPARgamma coactivator (PGC) from Tox21 10K library (AID 1224841; call rule not given here; also: actives are mostly falling curves and most rising ones were filed inactive; nearly all actives have a fitted effect of over 50% in size). Put shortly:
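In the PGC/ERR line, DMSO solutions of test chemicals are pin-delivered to 2,000 cells/well six hours after dispensing. Following eighteen hours' incubation, One-Glo reagent is added and luminescence recorded.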

A short description of experiment [9]: qHTS assay to identify small molecule agonists of the estrogen related receptor signaling pathway with the pleiotropic PPARgamma coactivator (PGC) from Tox21 10K library (AID 1224842). Also: nearly all actives have a fitted effect of over 15% in size. Put shortly:
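PGC/ERR reporter cells (NTP line) were seeded 2,000 per well, rested 6 h at 37 C/5% CO2, then pin-dosed with compounds in DMSO for 18 h at 37 C; luciferase read by One-Glo luminescence after 30 min at room temperature.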

Experiment [10] deals with Thyrotropin receptor (Homo sapiens) (UniProt P16473). The experiment can be described thus: qHTS assay to identify small molecule agonists of the thyroid stimulating hormone receptor (TSHR) signaling pathway (AID 1224843; calls by dose curve; also: nearly all actives have a fitted effect of over 45% in size). Put shortly: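 Compounds are titrated over 15 concentrations, in triplicate, onto TSHR-HEK293 cells seeded at 800/well. Plates sit 30 min at room temperature before cAMP-d2 and anti-cAMP cryptate are added; signal is read after a further hour.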
Chain of Thyrotropin receptor (Homo sapiens) (P16473 whole entry, looked up): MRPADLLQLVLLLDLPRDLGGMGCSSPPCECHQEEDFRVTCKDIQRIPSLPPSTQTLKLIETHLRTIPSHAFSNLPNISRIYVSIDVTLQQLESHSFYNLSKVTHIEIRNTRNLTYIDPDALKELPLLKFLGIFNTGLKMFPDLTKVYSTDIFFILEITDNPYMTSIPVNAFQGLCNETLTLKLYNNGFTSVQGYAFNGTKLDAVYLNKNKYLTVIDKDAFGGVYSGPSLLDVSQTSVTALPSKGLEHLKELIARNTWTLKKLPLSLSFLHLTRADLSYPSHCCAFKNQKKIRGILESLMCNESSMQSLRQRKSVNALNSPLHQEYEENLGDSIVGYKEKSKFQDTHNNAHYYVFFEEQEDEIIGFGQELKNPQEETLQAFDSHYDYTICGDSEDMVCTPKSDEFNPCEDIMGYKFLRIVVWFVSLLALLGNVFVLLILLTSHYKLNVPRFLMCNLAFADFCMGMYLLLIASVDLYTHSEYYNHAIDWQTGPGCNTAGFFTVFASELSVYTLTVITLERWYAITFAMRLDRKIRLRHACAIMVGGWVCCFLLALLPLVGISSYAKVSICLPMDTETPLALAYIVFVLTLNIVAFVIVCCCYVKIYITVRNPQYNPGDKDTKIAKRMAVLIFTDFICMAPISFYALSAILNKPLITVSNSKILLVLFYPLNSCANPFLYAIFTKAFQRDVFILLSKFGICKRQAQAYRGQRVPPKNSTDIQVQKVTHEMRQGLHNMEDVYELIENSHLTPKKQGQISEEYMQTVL

Experiment [11] in a line: qHTS assay to identify small molecule agonists of the hypoxia (HIF-1) signaling pathway - cell viability counter screen (AID 1224844; calls by dose curve; also: nearly all actives have a fitted effect of over 50% in size). Summed up: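 Same wells as the HIF-1 reporter screen; ME-180 cells carrying HRE-bla, 17 hr treatment at 37C; CellTiter-Glo luminescence read after 30 min at room temperature.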
Experiment [12] is described as follows: qHTS assay to identify small molecule agonists of H2AX (AID 1224845; active = well fitted activation curve with a large enough effect in the signal ratio in the repeat runs, not every such curve was filed as active; the % refers to the signal ratio). Put shortly: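 Wild-type CHO-K1 cells plated overnight, then exposed 3 hr at 37C to compounds at 15 concentrations (0.76% DMSO). Lysed, then HTRF anti-pH2AX(S139)-cryptate/anti-H2AX-d2 detection after 24 hr at room temperature; emissions 665 and 620 nm.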
The nature of experiment [13]: qHTS assay to identify small molecule agonists of the hypoxia (HIF-1) signaling pathway (AID 1224846; active = well fitted activation curve with a large enough effect in the signal ratio in the repeat runs, not every such curve was filed as active; the % refers to the signal ratio). Summed up: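 In ME-180 cells bearing an HRE-bla construct, 17 h treatment with DMSO-dissolved compounds at 37C was followed by CCF4-AM loading to quantify reporter induction.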
Experiment [14] in a line: qHTS assay to identify small molecule agonists of H2AX - cell viability counter screen (AID 1224847; calls by dose curve; also: top concentration of the series differs between compounds; nearly all actives have a fitted effect of over 30% in size). Summed up:
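Wild-type CHO-K1 cells (10% FBS medium) were plated overnight at 37C, exposed to compounds at 15 concentrations for 3 hr at 37C (0.76% DMSO final), and viability was read as CellTiter-Glo luminescence after 30 min at room temperature.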

Experiment [15] in a line: qHTS assay to identify small molecule antagonists of the estrogen related receptor (ERR) signaling pathway from Tox21 library (AID 1224848). Also: nearly all actives have a fitted effect of over 50% in size. Put shortly:
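First, 2,000 ERR cells per well were plated and held 6 h at 37 C/5% CO2. Next, compounds in DMSO were pinned in and left 18 h at 37 C. Finally, ONE-Glo was added and luminescence read after 30 min at room temperature.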

The nature of experiment [16]: qHTS RealTime-Glo MT Cell Viability Assay in HepG2 cells - 24 hour (AID 1224867). Also: nearly all actives have a fitted effect of over 50% in size. Put shortly: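 Compound treatment began 5 h after plating HepG2 cells (600/well) with NanoLuc luciferase and prosubstrate. Plates stayed at 37 C for 40 h; luminescence was captured at six time points, 0 h through 40 h.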
Experiment [17] can be described thus: qHTS RealTime-Glo MT Cell Viability Assay in HEK293 cells - 32 hour (AID 1224868). Summed up:
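Quantitative high-throughput screen of the Tox21 10K library in HEK293: cells and RealTime-Glo reagents plated together, compound added at 5 h, luminescence monitored through 40 h at 37 C.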

Experiment [18] can be described thus: A CellTox Green Cytotoxicity Assay to monitor cytotoxicity in HEK293 cells - 0 hour (AID 1224869). Also: nearly all actives have a fitted effect of over 50% in size. Put shortly: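 Homogeneous no-lysis format: HEK293 cell suspension mixed with CellTox Green reagent, seeded, incubated 5 h at 37 C/5% CO2, then dosed by pintool with compound in DMSO.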
Experiment [19] in a line: qHTS assay to identify small molecule agonists of the estrogen related receptor (ERR) signaling pathway from Tox21 library (AID 1224849; calls by dose curve; also: nearly all actives have a fitted effect of over 15% in size). The settings on record: ERR reporter cell line, ONE-Glo luciferase, 18 h; at 92.4 µM (top of the series). Put shortly:
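Reporter cells (ERR, NTP source) treated with Tox21 10K compounds 18 h, 37 C. Readout: ONE-Glo luminescence, 30 min RT.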

Experiment [20] is described as follows: qHTS assay to identify small molecule agonists of the estrogen related receptor signaling pathway with the pleiotropic PPARgamma coactivator (PGC) (AID 1224823). Summed up: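 Luminescence from One-Glo reagent (30 min, room temperature) was read after 18 h compound treatment at 37 C of PGC/ERR cells plated 6 h beforehand; compounds delivered in DMSO by pin tool.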
% is scaled to controls: 0 for no effect and ±100 for the full control effect.

Chain of Nuclear receptor subfamily 1 group I member 3 (Homo sapiens) (Q14994 whole entry, looked up): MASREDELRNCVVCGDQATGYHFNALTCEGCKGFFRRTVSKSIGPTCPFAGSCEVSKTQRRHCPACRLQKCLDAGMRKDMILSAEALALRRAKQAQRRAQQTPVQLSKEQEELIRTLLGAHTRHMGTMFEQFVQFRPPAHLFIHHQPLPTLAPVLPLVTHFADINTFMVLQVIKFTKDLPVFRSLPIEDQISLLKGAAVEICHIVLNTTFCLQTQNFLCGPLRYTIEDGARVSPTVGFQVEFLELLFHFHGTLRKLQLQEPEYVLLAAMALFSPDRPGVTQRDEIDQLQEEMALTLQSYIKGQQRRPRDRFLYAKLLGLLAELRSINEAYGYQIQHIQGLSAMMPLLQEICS

With `O=c1cc[nH]c(=O)[nH]1`, the Potency result in experiment [1], in experiment [2], in experiment [3], in experiment [4], in [5] and in experiment [6] was “inactive” in each case. Further, the Potency entry in [7], in experiment [8], in experiment [9], in [10], in [11] and in experiment [12] was “inactive” each time. Moreover, the Potency entry in experiment [14], in experiment [15], in [17] and in experiment [18] was “inactive” in each case. Further, the compound was called inactive in [13] and in experiment [16].
Turning to `CCCCCCCCOc1ccc(C(=O)c2ccccc2)c(O)c1`, the Potency entry in experiment [1], in experiment [2], in experiment [3], in experiment [4], in [6] and in experiment [7] was “inactive” throughout. Moreover, the Potency result in experiment [8], in experiment [9], in [10], in experiment [12], in [14] and in [15] was “inactive” throughout. For the same compound, the Potency result in [17] and in [18] was “inactive” in each case. Further, in experiment [5], the Potency is 7.5 µM (active). Moreover, the compound was classed as inactive in experiment [13] and in experiment [16].
For `CCCCCCCCCCCCCCCCCC(=O)OCC(O)CO` (configuration not stated), the Potency result in [1], in experiment [2], in experiment [3], in experiment [4], in experiment [5] and in experiment [6] was “inactive” throughout. Also, the Potency result in experiment [7], in experiment [10], in experiment [11], in experiment [12], in [14] and in [17] was “inactive” each time. Moreover, the Potency entry in experiment [18] is “inactive”. Moreover, the call in [13] and in experiment [16] was inactive.
For the compound `CC1(C)O[C@@H]2[C@@H](CO[C@@]3(COS(N)(=O)=O)OC(C)(C)O[C@@H]23)O1`, the Potency entry in experiment [1], in [2], in experiment [3], in experiment [4], in experiment [5] and in experiment [6] was “inactive” throughout. Also, the Potency entry in [7], in experiment [8], in [9], in experiment [10], in [11] and in [12] was “inactive” in each case. Moreover, the Potency result in experiment [14], in experiment [15], in [17] and in experiment [18] was “inactive” each time. Also, the result in experiment [13] and in experiment [16] was inactive.
As to `CCOCCO`, the Potency entry in experiment [1], in experiment [2], in experiment [3], in [4], in experiment [5] and in [6] was “inactive” in each case. In addition, the Potency entry in experiment [7], in experiment [10], in experiment [11], in [12], in experiment [14] and in experiment [17] was “inactive” each time. Further, the Potency result in experiment [18] was “inactive”. For the same compound, the result in experiment [13] and in [16] was inactive.
`COC(=O)c1ccc(C=O)cc1`: the Potency result in [1], in experiment [2], in experiment [3], in experiment [4], in experiment [5] and in experiment [6] was “inactive” throughout. Also, the Potency result in experiment [7], in experiment [8], in experiment [9], in experiment [11], in [12] and in experiment [14] was “inactive” throughout. The Potency entry in experiment [15], in experiment [17] and in experiment [18] was “inactive” in each case. The call in [13] and in experiment [16] was inactive. Also, the activity change, positive = activation in experiment [19] is -0.881%.
Turning to `CC(C)Cc1ccc(C(C)C(=O)O)cc1` (configuration not stated), the outcome in [20] and in [16] was inactive. Besides, the Potency entry in [1], in experiment [3], in experiment [4], in experiment [5], in experiment [6] and in experiment [7] was “inactive” in each case. Besides, the Potency result in experiment [8], in experiment [9], in [10], in experiment [12], in [14] and in experiment [15] was “inactive” each time. Moreover, the Potency result in experiment [17] and in [18] was “inactive” each time.
